Compound activity: PubChem BioAssay, several laboratories
Hits are enriched below; roughly 3% of the tested compounds scored in any of these assays.
Mtb FBA inh: inhibitors of M. tuberculosis fructose-bisphosphate aldolase; purified M. tuberculosis FBA, fluorescence read-out; AID 588726; P9WQA3; 360,000 tested, 2.3% active; inhibition, % at 1 µM;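 also: 0% = vehicle and 100% = reference inhibitor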
Target sequence (P9WQA3 whole entry, looked up): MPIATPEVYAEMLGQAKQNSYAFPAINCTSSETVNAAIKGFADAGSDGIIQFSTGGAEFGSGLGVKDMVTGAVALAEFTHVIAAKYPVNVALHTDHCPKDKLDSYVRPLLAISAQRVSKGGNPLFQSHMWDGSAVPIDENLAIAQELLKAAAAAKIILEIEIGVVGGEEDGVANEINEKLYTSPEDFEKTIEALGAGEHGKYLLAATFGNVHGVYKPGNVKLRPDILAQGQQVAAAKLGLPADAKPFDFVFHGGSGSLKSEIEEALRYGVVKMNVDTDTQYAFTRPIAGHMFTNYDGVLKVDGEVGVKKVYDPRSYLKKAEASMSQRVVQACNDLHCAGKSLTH
Rv3671c inh: inhibitors of M. tuberculosis serine protease Rv3671c; P9WHR9; inhibition, % at 5.96 µM; 320,000 tested, 0.048% active; AID 2606; in the data active = inhibition above about 38%;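 also: extracellular domain of Rv3671c used as enzyme; 0% = enzyme with DMSO and 100% = no enzyme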
FadD28 binding: M. tuberculosis FadD28 bisubstrate binding inhibition; FadD28 bisubstrate probe binding, fluorescence polarization; inhibition, % at 12.5 µM; 360,000 tested, 0.22% active; in the data active = inhibition above about 8.5%, passing the limit was not always enough
GDH-TPI counter-1: counter-screen for M. tuberculosis FBA inhibitors: GDH-TPI coupled enzymes. GDH-TPI coupled enzyme counterscreen, NADH absorbance. 360,000 tested, 1.2% active. inhibition, % at 4.8 µM. AID 588335; in the data active = inhibition above about 30%;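 also: 0% = DMSO wells and 100% = wells lacking the enzyme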
BioA inh: blocks M. tuberculosis BioA enzyme activity; purified M. tuberculosis BioA enzyme, plate reader; inhibition, % at 9.99 µM; 360,000 tested, 0.096% active; AID 602481; in the data active = inhibition above about 40%
Mtb FBA confirm: confirmation of M. tuberculosis fructose-bisphosphate aldolase inhibitors. purified M. tuberculosis FBA, fluorescence read-out. 5,600 tested, 78% active. shares compounds with Mtb FBA inh. AID 651616. inhibition, % at 1 µM;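 also: 0% = vehicle wells and 100% = reference inhibitor wells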
GDH-TPI counter-2: GDH-TPI inhibition counter-screen for FBA inhibitors. shares compounds with Mtb FBA inh. inhibition, % at 1 µM. 5,600 tested, 81% active. AID 652141. GDH-TPI coupled enzyme counterscreen, fluorescence; in the data active = inhibition above about 10%
The depositor's hits bear a star; · = no result shown; + = active, no number. Rule as the data show it, unless noted: active = inhibition above about 27%; inactive = the rest.

SMILES	Mtb FBA inh	Rv3671c inh	FadD28 binding	GDH-TPI counter-1	BioA inh	Mtb FBA confirm	GDH-TPI counter-2
CCc1cc2c(=O)c(-c3ccc4c(c3)OCO4)coc2c(CN(C)C)c1O	23	0	3	28	1	·	·
COC(=O)c1oc2nc(C)cc(C)c2c1N	69*	-2	-2	16	·	47*	40*
CCN1CCN(CCNC(=O)c2ccc3nc(-c4cccc(C)c4)c(-c4cccc(C)c4)nc3c2)CC1	30*	-4	-9	18	0	59*	51*
COC(=O)c1c(C)c2c(C)cc3ccccn3c-2c1C(=O)OC	2	21	1	20	-4	·	·
COCC(=O)NCCc1ccc(S(N)(=O)=O)cc1	6	6	0	2	-1	·	·
Nc1nc(Nc2ccccc2)nc(NCc2ccccc2)c1[N+](=O)[O-]	-4	-10	-6	18	·	·	·
CNC[C@@H]1Oc2ccc(NC(=O)Nc3ccc(OC)cc3)cc2C(=O)N([C@H](C)CO)C[C@H]1C	·	·	·	·	1	·	·
CCC(=O)Nc1ccc2c(c1)OC[C@@H](C)N(C(C)=O)C[C@@H](C)[C@H](OC)CN(C)C2=O	·	·	·	·	-1	·	·
COc1ccc(-c2nc(CN3CCN(c4cc(C)nc(C)c4)CC3)c(C)o2)c2ccccc12	67*	-1	-24	2	2	45*	43*
CCCCCc1c(O)c2ccccc2[nH]c1=O	29*	-10	0	15	-3	62*	51*
CCOC(=O)C(CC)c1cc2n(c(=O)c1C#N)CCC21OCCO1 (stereo unspecified)	69*	·	-1	·	·	+	+
Cc1cccc(S(=O)(=O)N(C)C[C@@H]2OCc3ccccc3-c3ccccc3C(=O)N([C@@H](C)CO)C[C@H]2C)c1	·	·	·	·	-1	·	·
Cc1ccc(-c2nc3c(c(=O)[nH]c(=O)n3Cc3ccccc3)n2C)o1	36*	·	-4	8	·	98*	115*
C[C@H]1CN([C@@H](C)CO)C(=O)c2cc(NC(=O)Cn3cnnn3)ccc2O[C@H]1CN(C)C(=O)Nc1ccc(C(F)(F)F)cc1	·	·	·	·	-1	·	·
CCC(CO)Nc1ccn2nc(-c3cccs3)cc2n1 (stereo unspecified)	39*	·	-4	8	-1	+	+
COc1ccccc1NC(=O)C1C2C=CC(C2)C1C(=O)NCc1cccnc1 (stereo unspecified)	1	4	-2	-15	-2	·	·
CCC(C)n1c(/C=C/c2ccccc2)nc2ccccc21 (stereo unspecified)	33*	-1	-2	17	1	53*	32*
CCOc1ccc(-c2nc(CCl)cs2)cc1OC	46*	4	-2	2	-1	41*	19*
COc1ccc([C@@H]2[C@@H](C)N(c3ccccc3)c3ccccc3C(=O)N2Cc2ccccc2)cc1	5	·	-3	1	0	·	·
CCCC(=O)N1C[C@@H]2[C@H](c3ccccc31)[C@H](CO)N2C(=O)Nc1ccc(F)cc1	·	·	·	·	6	·	·
CC(=O)N1CCc2cc(S(=O)(=O)NCCC(=O)N3CCN(c4ccccn4)CC3)ccc21	54*	-1	1	8	-1	67*	49*
COc1ccc(NC(=O)N(C)C[C@@H]2OCc3ccccc3-c3ccccc3C(=O)N([C@@H](C)CO)C[C@H]2C)cc1	·	·	·	·	0	·	·
c1ccc(-c2cc(-c3ccccc3)n3ncnc3n2)cc1	23	1	-3	4	·	·	·
O=S(=O)(c1ccc(NC(=S)N/N=C/c2cccc(Oc3ccccc3)c2)cc1)N1CCOCC1	2	1	-1	18	·	·	·
CCN(C(=O)c1cc2c(=O)n3cccc(C)c3nc2n1CCCOC)C1CCCCC1	38*	-14	3	13	5	103*	85*
SMILES	Mtb FBA inh	Rv3671c inh	FadD28 binding	GDH-TPI counter-1	BioA inh	Mtb FBA confirm	GDH-TPI counter-2
COCCNc1nnnc2c1sc1nc(N3CCOCC3)c3c(c12)CC(C)(C)OC3	1	-5	-1	8	0	·	·
COc1ccc(S(=O)(=O)N(C)C[C@@H]2Oc3ccc(N(C)C)cc3CC(=O)N([C@@H](C)CO)C[C@H]2C)cc1	·	·	·	·	-1	·	·
COc1ccc2c(c1)c(=O)oc1c(C)c(OC(C)C(=O)NCC3CCC(C(=O)O)CC3)ccc12 (stereo unspecified)	35*	-10	-3	9	-1	92*	81*
CC=Cc1ccc2n(c1=O)C[C@@H]1[C@@H](CO)[C@H](C(=O)OC)N(C(C)=O)[C@H]21 (mixture of isomers)	·	·	·	·	-1	·	·
CN(c1ccccc1C(=O)O)S(=O)(=O)c1ccc2c3c(cccc13)C(=O)N2	4	6	2	1	·	·	·
C[C@H]1CN([C@@H](C)CO)C(=O)c2cc(-c3ccc(C#N)cc3)cnc2O[C@@H]1CN(C)C(=O)Nc1ccc(F)cc1	·	·	·	·	-2	·	·
COCCNC(=O)C(C#N)c1nc2ccccc2nc1N1CCCCCC1 (stereo unspecified)	37*	-3	2	19	-1	-4	-4
COCc1cc(C)nc(NCCO)c1C#N	23	-9	0	10	0	·	·
COc1ccc(CN(C)C[C@@H]2OCCCC[C@H](C)Oc3ccc(NS(=O)(=O)c4cn(C)cn4)cc3C(=O)N([C@@H](C)CO)C[C@H]2C)cc1	·	·	·	·	9	·	·
COCCNC(=O)[C@H]1[C@H](CO)[C@H]2Cn3c(ccc(-c4ccccc4F)c3=O)[C@H]2N1C(=O)C1CCCC1	·	·	·	·	1	·	·
Cc1nc(-c2cccc3ccccc23)ccc1C(=O)O	41*	2	-1	8	1	75*	67*
Clc1ccc(-n2nnc(-c3cccnc3Cl)n2)cn1	5	-3	0	12	1	·	·
O=S(=O)(c1ccc(F)cc1)N1CN2CCN(C2)C1	30*	-12	-1	14	-1	5	-1
Cc1ccc(-c2nc3c(c(=O)[nH]c(=O)n3Cc3ccccc3)n2Cc2ccccc2)o1	38*	·	-4	10	·	153*	133*
COc1ccc(NC(=O)C2=CC(c3ccc(C)cc3)=NS(=O)(=O)N2C)cc1	2	-9	-1	28	3	·	·
O=C(O)CN1C(=O)/C(=C/c2cccc(Cl)c2)Oc2ccccc21	67*	-5	-5	18	-1	+	+
COCc1cc(C)nc(N2CCOCC2)c1C#N	32*	1	1	6	0	37*	37*
CS(=O)(=O)Nc1ccccc1C(=O)NCc1ccccc1Cl	5	-4	0	0	-2	·	·
O=S(=O)(c1ccc(Cl)c(NC(=S)N/N=C/c2ccc(O)cc2)c1)N1CCOCC1	-3	-1	-10	27	·	·	·
CCC1S/C(=N/N=C/c2cccs2)NC1=O (stereo unspecified)	-2	2	0	30	-2	·	·
N#Cc1c2ccccc2nc2ccccc12	28*	1	-1	-2	1	182*	117*
